GSTO1 inh = counter-screen for RBBP9 inhibitors: inhibitors of human GSTO1; P78417; recombinant GSTO1, activity-based probe fluorescence polarization; inhibition, % at 5.96 µM; actives 1.1% (n = 300,000); AID 1974;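 active means inhibition above the campaign mean inhibition plus 3 SD, cut at about 35% in these data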;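 further: 0% = GSTO1-1 with DMSO and 100% = wells lacking GSTO1-1 enzyme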
Fam108B counter = blocks mouse Fam108B hydrolase in RBBP9 counter-screen | recombinant Fam108B, FP-Rh probe fluorescence polarization | inhibition, % at 9.51 µM | actives 0.33% (n = 300,000);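 active means inhibition above the screen mean inhibition plus 3 SD, computed separately per campaign, cut at about 18% in these data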;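 further: inhibitors lower polarization as less probe binds the enzyme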
PME-1 inh = PME-1 (human) inhibition. Q9Y570. recombinant PME-1, FP-Rh probe fluorescence polarization. inhibition, % at 5.9 µM. actives 0.53% (n = 320,000). AID 2130;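 active means inhibition above the campaign mean of all compounds plus 3 SD, cut at about 26% in these data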;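 further: competitive labeling of PME-1 active site by serine hydrolase directed probe; 0% = PME-1 with DMSO and 100% = wells lacking PME-1 enzyme; inhibitors block probe labeling so polarization falls and inhibition rises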
LYPLA1 counter = blocks human lysophospholipase 1, a PME1 counter-screen; O75608; recombinant LYPLA1, FP-Rh probe fluorescence polarization; inhibition, % at 5.9 µM; actives 0.16% (n = 320,000); AID 2174;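 active means inhibition above the mean of all tested compounds plus 3 SD, set per campaign, cut at about 14% in these data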;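 further: inhibitors block serine hydrolase probe labeling of LYPLA1 so polarization falls; 0% = enzyme with DMSO and 100% = wells lacking LYPLA1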
LYPLA2 inh = counter-screen for PME1 inhibitors: inhibitors of human LYPLA2; actives 0.38% (n = 320,000); O95372; AID 2177; recombinant LYPLA2, FP-Rh probe fluorescence polarization; inhibition, % at 5.9 µM;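 active means inhibition above the screen-wide mean plus 3 SD, limit set per campaign, cut at about 26% in these data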;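 further: 0% = LYPLA2 with DMSO and 100% = wells lacking LYPLA2 enzyme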
PAD4 FP inh = inhibitors of human PAD4. Q9UM07. actives 0.41% (n = 330,000). recombinant PAD4, RCA probe fluorescence polarization. AID 485272. inhibition, % at 6.36 µM;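 active means percent inhibition above a cutoff equal to the mean of all tested compounds plus 3 SD, cut at about 15% in these data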;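 further: 0% = PAD4 with RCA probe and DMSO and 100% = probe without PAD4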
Target sequence (Q9UM07 whole entry, looked up): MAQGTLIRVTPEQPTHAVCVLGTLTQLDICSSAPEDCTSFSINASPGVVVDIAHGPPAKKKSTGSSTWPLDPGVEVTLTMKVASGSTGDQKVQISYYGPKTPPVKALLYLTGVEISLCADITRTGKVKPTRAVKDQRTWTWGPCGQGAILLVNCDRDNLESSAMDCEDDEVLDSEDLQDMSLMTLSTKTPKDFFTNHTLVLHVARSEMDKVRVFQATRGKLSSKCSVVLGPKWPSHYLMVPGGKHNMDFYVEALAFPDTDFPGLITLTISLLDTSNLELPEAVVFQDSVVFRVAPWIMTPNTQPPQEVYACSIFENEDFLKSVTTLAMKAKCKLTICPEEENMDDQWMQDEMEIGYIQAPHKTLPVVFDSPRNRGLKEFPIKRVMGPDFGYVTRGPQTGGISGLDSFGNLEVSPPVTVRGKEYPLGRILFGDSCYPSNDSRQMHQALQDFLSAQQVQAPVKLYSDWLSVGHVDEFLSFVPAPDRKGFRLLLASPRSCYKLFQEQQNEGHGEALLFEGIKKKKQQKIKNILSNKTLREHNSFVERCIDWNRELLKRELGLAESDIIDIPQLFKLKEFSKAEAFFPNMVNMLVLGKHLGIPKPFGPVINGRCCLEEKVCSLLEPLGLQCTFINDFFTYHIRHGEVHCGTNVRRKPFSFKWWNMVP
GSTO1 inh conf = GSTO1 (human) inhibition, confirmation; shares compounds with GSTO1 inh; recombinant GSTO1, probe fluorescence polarization; inhibition, % at 5.96 µM; actives 54% (n = 2,400);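 active means inhibition above the primary screen's cutoff, its mean inhibition plus 3 SD, cut at about 35% in these data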;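 further: loss of polarization as inhibitors block binding of rhodamine sulfonate ester activity probe; 0% = GSTO1 with DMSO and 100% = wells lacking GSTO1 enzyme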
GSTO1 ABPP inh = GSTO1 (human) inhibition by gel ABPP | inhibition, % at 1 µM | shares compounds with GSTO1 inh | actives 30% (n = 130) | recombinant GSTO1, gel ABPP SE-Rh probe fluorescence | AID 463110;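 active means inhibition of the enzyme GSTO1 above about 75%, limit read from the data; inactive means inhibition below that limit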
An asterisk follows results filed as active. Rows were chosen to be rich in hits. Some 1.8% of all compounds tested hit in one or more screens of this group.

For COc1cccc(/C=N/NC(=O)NC2CCCCC2)c1O the results were GSTO1 inh 38.3*, Fam108B counter 1.1, PME-1 inh 4.1, LYPLA1 counter 1.6, LYPLA2 inh 3.8, PAD4 FP inh -2.9 and GSTO1 inh conf 6.2.
C/C(=N\Nc1ccc(S(=O)(=O)Nc2ccccc2)cc1[N+](=O)[O-])c1ccncc1 was read as GSTO1 inh 7.2, Fam108B counter 2.0, PME-1 inh 9.1, LYPLA1 counter -0.4, LYPLA2 inh 2.0 and PAD4 FP inh -0.6.
`Cc1cccc(NC(=O)CSc2nnc(-c3cc(C)[nH]n3)n2N)c1` gave GSTO1 inh -0.8, Fam108B counter -0.1, PME-1 inh -2.9, LYPLA1 counter -1.6, LYPLA2 inh -4.2 and PAD4 FP inh -1.8.
Screening Cc1cc(NC(=O)Cc2cccs2)no1 returned GSTO1 inh 44.5*, Fam108B counter 11.8, PME-1 inh 13.7, LYPLA1 counter -10.1, LYPLA2 inh -12.3, PAD4 FP inh -18.7 and GSTO1 inh conf 20.5.
`O=C(NCCC1=CCCCC1)c1ccc(Cl)c(S(=O)(=O)N2CCCCC2)c1` gave GSTO1 inh -0.6, Fam108B counter -1.4, PME-1 inh -3.5, LYPLA1 counter -3.4, LYPLA2 inh -3.1 and PAD4 FP inh -2.9.
`Cc1ccc2c(C(=O)CN3CCC(C(N)=O)CC3)c(C)[nH]c2c1` gave GSTO1 inh 1.9, Fam108B counter -0.1, PME-1 inh -3.6, LYPLA1 counter -3.3, LYPLA2 inh -7.9 and PAD4 FP inh -2.5.
For Nc1c(C(=O)NCc2ccc3c(c2)OCO3)c2nc3ccccc3nc2n1CCCN1CCOCC1 the results were GSTO1 inh 50.0*, Fam108B counter 6.2, PME-1 inh 5.6, LYPLA1 counter -6.6, LYPLA2 inh 1.0, PAD4 FP inh -14.6 and GSTO1 inh conf -3.8.
NC(=S)N/N=C/c1coc2ccc(O)cc2c1=O was read as GSTO1 inh 66.6*, Fam108B counter -0.2, PME-1 inh 7.5, LYPLA1 counter 1.7, LYPLA2 inh 2.1, PAD4 FP inh 3.0 and GSTO1 inh conf 12.4.
O=C(Nc1cccc(S(=O)(=O)N2CCOCC2)c1)C1CC1 was read as PAD4 FP inh -5.9.
Screening CCC(=O)OCC(=O)N=c1sccn1Cc1ccccc1Cl returned GSTO1 inh 4.6, Fam108B counter -0.4, PME-1 inh 0.3, LYPLA1 counter -0.8, LYPLA2 inh 4.1 and PAD4 FP inh -0.7.
Screening NC(=O)c1ccc(NC(=O)COC(=O)CCCN2C(=O)c3cccc4cccc(c34)C2=O)cc1 returned GSTO1 inh -0.6, Fam108B counter 1.9, PME-1 inh 1.3, LYPLA1 counter -0.3, LYPLA2 inh 1.6 and PAD4 FP inh -1.6.
For CCC(C(=O)OCC(=O)Nc1ccc(Cl)c(S(=O)(=O)N(C)C)c1)c1ccccc1 (stereo not drawn) the results were GSTO1 inh 65.3*, Fam108B counter -3.6, PME-1 inh 1.4, LYPLA1 counter -5.3, LYPLA2 inh -7.7, PAD4 FP inh -4.7 and GSTO1 inh conf -1.7.
COc1ccc(OCc2cc(-c3ccc(Cl)cc3)no2)cc1 was read as GSTO1 inh -5.8, Fam108B counter -2.7, PME-1 inh 1.3, LYPLA1 counter -0.1, LYPLA2 inh -1.5 and PAD4 FP inh 5.0.
Screening CC(C)c1ccc(NC2CCCN(C(=O)c3n[nH]c4c3CCC4)C2)cc1 (stereo not drawn) returned GSTO1 inh -2.3, Fam108B counter 6.3, PME-1 inh -0.4, LYPLA1 counter 3.9, LYPLA2 inh 8.0 and PAD4 FP inh -0.5.
`CCC(=O)OC1(C)C(=O)C=C2C=C(c3ccsc3)OC=C2C1=O` (stereo not drawn) gave GSTO1 inh 40.2*, Fam108B counter 6.1, PME-1 inh 3.3, LYPLA1 counter 0.3, LYPLA2 inh 2.2, PAD4 FP inh -13.8 and GSTO1 inh conf 25.7.
For COc1ccc(NC(=O)CSc2nc(N)c(C(=O)Nc3ccc(N(C)C)cc3)s2)cc1 the results were GSTO1 inh 13.9, Fam108B counter 7.2, PME-1 inh 2.8, LYPLA1 counter -7.8, LYPLA2 inh -6.2 and PAD4 FP inh -10.4.
Screening C#CCOCCOCCOCCNc1nc(N2CCN(C(=O)[C@H](CCCCN)n3cc(C(N)CO)nn3)CC2)nc(N2CCN(C(=O)[C@H](CCCCN)n3cc(C(N)COC(=O)C(F)(F)F)nn3)CC2)n1 (stereo partly drawn) returned GSTO1 inh -1.6, Fam108B counter -2.9, PME-1 inh -4.9, LYPLA1 counter -3.6, LYPLA2 inh 3.7 and PAD4 FP inh 5.3.
COc1ccc(C(C(=O)NC(C)(C)C)N(C(=O)CCC(=O)Nc2cc(C)on2)c2cc(C)cc(C)c2)cc1 (stereo not drawn) was read as GSTO1 inh -1.3, Fam108B counter -2.6, PME-1 inh 2.1, LYPLA1 counter 2.2, LYPLA2 inh 3.3 and PAD4 FP inh -2.5.
For NS(=O)(=O)c1ccc(CCNC(=O)NC2(C(F)(F)F)Oc3ccccc3O2)cc1 the results were GSTO1 inh 47.5*, Fam108B counter 1.8, PME-1 inh -3.9, LYPLA1 counter -1.8, LYPLA2 inh 4.6, PAD4 FP inh -1.0 and GSTO1 inh conf 2.1.
For CS(=O)(=O)c1ccc2nc(N)sc2c1 the results were GSTO1 inh 0.8, Fam108B counter 0.4, PME-1 inh -1.6, LYPLA1 counter 1.4, LYPLA2 inh 2.3 and PAD4 FP inh -1.5.
CCCN(CCC)CCCNC(=O)c1cn(CC)c2ccc(S(=O)(=O)N3CCc4ccccc4C3)cc2c1=O was read as GSTO1 inh 12.5, Fam108B counter -2.0, PME-1 inh 16.0, LYPLA1 counter -0.1, LYPLA2 inh -3.4 and PAD4 FP inh -0.7.
For O/C=c1\ccc2cccc3nc(C(F)(F)F)nc1c23 the results were GSTO1 inh 64.0*, Fam108B counter 3.9, PME-1 inh 0.1, LYPLA1 counter -2.3, LYPLA2 inh -14.7, PAD4 FP inh -15.3 and GSTO1 inh conf 76.1*.
`COc1ccccc1NS(=O)(=O)c1ccc2nc(CCl)[nH]c2c1` gave GSTO1 inh 85.1*, Fam108B counter 6.8, PME-1 inh 6.5, LYPLA1 counter -1.0, LYPLA2 inh 5.8, PAD4 FP inh 2.2, GSTO1 inh conf 91.0* and GSTO1 ABPP inh 68.0.
Screening COc1ccccc1N=Nc1ccc(O)c2ncccc12 returned GSTO1 inh 50.9*, Fam108B counter 7.0, PME-1 inh 13.1, LYPLA1 counter -1.9, LYPLA2 inh 2.4, PAD4 FP inh -6.0 and GSTO1 inh conf 9.8.
For Cc1nnc2c(SC(C)C)nc3ccccc3n12 the results were GSTO1 inh 41.6*, Fam108B counter 2.7, PME-1 inh -3.1, LYPLA1 counter -0.4, LYPLA2 inh 4.6, PAD4 FP inh -0.2 and GSTO1 inh conf 5.3.
For O=C1CC(N(O)c2ccccc2)C(=O)N1c1ccc(Cl)c(Cl)c1 (stereo not drawn) the results were GSTO1 inh 63.5*, Fam108B counter -1.5, PME-1 inh 21.7, LYPLA1 counter 1.9, LYPLA2 inh 10.6, PAD4 FP inh 17.1* and GSTO1 inh conf 5.2.

High-throughput results from PubChem.
